Bioassay records as filed in PubChem BioAssay.
HCMV inh: blocks human cytomegalovirus replication; activity change, negative = inhibition, % at 57.5 µM; hit rate 4.5% among 410,000; HFF cells, HCMV-luciferase reporter, 72 h; stronger effect = lower value; AID 1259415; in the data active means activity change below about -60%; inconclusive means no clear call, values can overlap the other calls; inactive means above about -39%
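Screen run at 2 compound doses on HFFs infected with reporter HCMV, MOI 1 PFU/cell. Luciferase activity from cell lysates at 72 h post infection gave inhibition relative to buffer-only and Salinomycin wells.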
Pf growth 48h: inhibits P. falciparum growth in the first generation, 48 h. P. falciparum luciferase growth in erythrocytes, 48 h. Potency, µM (series often up to 28.7 µM), usual class: inhibitors. hit rate 5.9% among 310,000
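Luciferase-expressing P. falciparum in infected erythrocytes (2% hematocrit, 0.1% parasitemia final) in RPMI 1640/0.5% Albumax were exposed to compound for 48 hours at 37 C, 5% CO2; growth read as luminescence.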
Pf growth 96h: P. falciparum growth inhibition at 96 hours; P. falciparum luciferase reporter growth, 96 h; Potency, µM (series often up to 28.7 µM), usual class: inhibitors; hit rate 6.9% among 320,000; AID 504834
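Luminescence readout: decreased luciferase signal marks inhibited growth of reporter-expressing P. falciparum in infected red cells (2% hematocrit, 0.05% parasitemia final), exposed to compound two generations (96 h, 37 C, 5% CO2).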
Cycloheximide cs: counter-screen for Shiga toxin inhibitors: cycloheximide protein synthesis inhibition; cell reporter, cycloheximide protein synthesis inhibition counterscreen; max response, %; hit rate 12% among 300,000; AID 2314; in the data active means max response mostly above about 13%, no sharp cut-off; inactive means mostly below about 14%; further: read at 38.3 µM for the half of the compounds with a filed dose
Shiga inhibitor: blocks Shiga toxin action in Vero cells | hit rate 9.2% among 290,000 | inhibition, % at 38.7 µM | Vero cells, Shiga toxin protein synthesis inhibition reporter | AID 2315; in the data active means inhibition mostly above about 28%, no sharp cut-off; inactive means mostly below about 43%
Large screens that a line does not name were inactive; ! = a repeat was not active. In the library only some 20% were active in any assay of this set; here they are far more common. Unless noted, the call rests on the fitted dose curve; in most records, active means well fitted inhibition curve with a large enough effect; inconclusive means small, poorly fitted or top-dose-only effect, or another doubt; inactive means no such curve, though single readings can be large or run the other way.

O=C(NCCC(=O)N1CCC2(CC1)NCCc1[nH]cnc12)c1cccc(Cl)c1	none
CCn1c2ccccc2c2cc(CN3CCN(Cc4ccc(Br)cc4)CC3)ccc21	none (no result: Pf growth 48h, Pf growth 96h, Cycloheximide cs, Shiga inhibitor)
Cc1nc(NC(=S)NC(=O)c2cncc(Br)c2)ccc1Br	HCMV inh inconclusive
CC1CCc2c(sc(NC(=O)Cn3nc(C(=O)O)c4ccccc4c3=O)c2C#N)C1 (centres undefined)	none
C[C@@H]1O[C@@H](OC2O[C@@H](COc3cc(O)c4c(=O)cc(-c5ccc(O)cc5)oc4c3)[C@@H](O)[C@@H](O)[C@@H]2O)[C@H](O)[C@H](O)[C@H]1O (some centres undefined)	none (no result: HCMV inh, Pf growth 48h, Pf growth 96h)
CCCCCC(=O)Nc1ccc(Cl)cn1	Cycloheximide cs 39, Shiga inhibitor 61
O=C(Nc1ccc(F)cc1F)c1cc2c(=O)n3ccccc3nc2s1	none (no result: Pf growth 48h, Pf growth 96h, Cycloheximide cs, Shiga inhibitor)
CN(CCOc1ccccc1)CC(=O)Nc1cccc(Br)c1	none
Cc1ccc(C(=O)O/N=C(\N)c2ccc(Br)cc2)cc1	Cycloheximide cs 32.8, Shiga inhibitor 60.2 (no result: Pf growth 48h)
Cc1ccc(CN2CCC2(C)C(=O)NC2CCc3ccccc32)cc1 (centres undefined)	none (no result: Pf growth 48h, Pf growth 96h, Cycloheximide cs, Shiga inhibitor)
O=c1oc2ccccc2c(Nc2ccc(F)cc2)c1[N+](=O)[O-]	Pf growth 48h inconclusive
CCCCCCCCN1C(=O)[C@H](CC(=O)NCCc2ccccc2OC)C[C@@]2(C(=O)OCC)CCC=C12	none (no result: Pf growth 48h, Pf growth 96h, Cycloheximide cs, Shiga inhibitor)
OC(CN1CCN(c2ccccc2F)CC1)c1ccc(F)cc1 (centres undefined)	Pf growth 48h inconclusive, Pf growth 96h inconclusive, Cycloheximide cs 9.9
Cc1cc(N2CCN(C(=O)c3ccco3)CC2)n2ncnc2n1	none
COc1ccc(Br)cc1/C=N/Nc1cccc(C(=O)O)c1	Cycloheximide cs 49
C[C@@H]1C=C(C(=O)NCc2ccccc2)O[C@H](OCc2ccc(CO)cc2)C1	Pf growth 96h inconclusive
CCOC(=O)c1cccc(NC(=O)CCn2c(-c3ccc(F)cc3)cc(C(=O)OCC)c2C)c1	none (no result: Pf growth 48h, Pf growth 96h, Cycloheximide cs, Shiga inhibitor)
COc1ccc(C2CC(=O)Oc3c(C(CCN4CCCC(C)C4)c4cc(OC)c(OC)c(OC)c4)c(OC)cc(OC)c32)cc1 (centres undefined)	none (no result: HCMV inh, Pf growth 48h, Pf growth 96h)
O=C(CN(c1ccccc1)S(=O)(=O)c1ccc(F)cc1)NC1CCCCCC1	Pf growth 96h 2.33µM
CCOc1cc(CNc2ccc(OC)cc2)cc(Br)c1OCC(=O)NC(C)(C)C	Pf growth 48h inconclusive, Pf growth 96h 9.3µM
NCCCNc1nc(N)c([N+](=O)[O-])c(NC2CCCCC2)n1	HCMV inh -97, Pf growth 48h 2.3µM, Pf growth 96h inconclusive
COC(=O)[C@@]1(Sc2ccc(C)cc2)CC(=O)N[C@@H]1c1ccc(C(F)(F)F)cc1	none (no result: Pf growth 48h, Pf growth 96h, Cycloheximide cs, Shiga inhibitor)
CCOC(=O)Cc1cc(=O)[nH]c(/N=C(\N)Nc2ccc(C)cc2C)n1	none (no result: Pf growth 48h)
O=C1N=C(N2CCN(c3ccccc3)CC2)S/C1=C\c1ccco1	none
CCOc1cc(S(=O)(=O)N(CC)CC)ccc1F	none (no result: Pf growth 96h)
O=C(Cc1ccccc1)Nc1ccc2c(c1)CCC2	Cycloheximide cs 39.3, Shiga inhibitor 104.6
COc1ccc(Nc2cc(C(=O)NCCCN(C)Cc3ccccc3)c3ccccc3n2)cc1OC	HCMV inh -100 (no result: Pf growth 48h, Pf growth 96h, Cycloheximide cs, Shiga inhibitor)
CCN1CCN(c2ncnc3c2cnn3-c2ccccc2)CC1	none (no result: Pf growth 48h)
CC(C)CN(CC(C)C)S(=O)(=O)c1ccc(C(=O)Nc2sc3c(c2C(N)=O)CC(C)(C)NC3(C)C)cc1	HCMV inh -97 (no result: Pf growth 48h, Pf growth 96h, Cycloheximide cs, Shiga inhibitor)
CCNc1nc(NCC)n2c(SCC(=O)Nc3ccc(NC(C)=O)cc3)nnc2n1	Pf growth 48h inconclusive, Pf growth 96h inconclusive (no result: Cycloheximide cs, Shiga inhibitor)
Cn1nc(C(=O)Nc2nc3ccccc3[nH]2)c2ccccc2c1=O	Cycloheximide cs 28.6
O=C(CSc1oc(-c2ccc(F)cc2)nc1S(=O)(=O)c1ccccc1)NCC1CCCO1 (centres undefined)	HCMV inh -63.6
CC(=O)Oc1cccc(C)c1	Cycloheximide cs 75!, Shiga inhibitor 183! (no result: HCMV inh)
O=C1c2ccccc2C(=O)N1CCc1c[nH]c2ccccc12	Cycloheximide cs 48, Shiga inhibitor 95
CC(=O)C1CCCN(C(=O)c2ccc3oc(CCc4ccccc4)nc3c2)C1 (centres undefined)	Cycloheximide cs 36, Shiga inhibitor 89
C[C@H]1CCCCO[C@H](CN(C)CC2CCCCC2)[C@@H](C)CN([C@@H](C)CO)C(=O)c2cc(NS(=O)(=O)c3ccccc3)ccc2O1	HCMV inh -62.9 (no result: Pf growth 48h, Pf growth 96h, Cycloheximide cs, Shiga inhibitor)
Cc1ccc(CSc2nc3ccccc3c(=O)[nH]2)cc1	Pf growth 96h inconclusive, Cycloheximide cs 38
